Results from PubChem BioAssay AID652126 (The Scripps Research Institute Molecular Screening Center, 2013).
Screen size: about 370,000 compounds; about 3,700 (1%) were called active.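 The calls were made as follows: active = activation above the mean over all tested compounds plus 3 SD (cut at about 0.9% in these data); inactive = the rest.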 Shown is part of a subset that was picked to be rich in actives.

test system: Nuclear hormone receptor DAF-12 (Strongyloides stercoralis); test: S. stercoralis DAF-12 nuclear receptor activators, primary screen, cell-based, luminescence, HEK293, GRIP1 co-expression, lit1-tk-luc (AID 652126); conditions: HEK293 ssDAF-12/GRIP1 lit1-tk-luc reporter, at 6.8 µM, hits give high values, % of 3 µM dafachronic acid response;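 also: 0% = DMSO-only wells and 100% = 3 µM delta7-dafachronic acid wells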

activation, active:
Cc1cccc(NC(=O)c2ccc3ccccc3n2)n1 1.11%, Cc1ccc(C2=Nc3c(ccc4ccccc34)C(c3ccncc3)=NN2)cc1 1.33%, COc1ccc(Nc2nc(-c3ccccc3)cs2)cc1 4.09%, Oc1ccccc1-c1cc(-c2ccc(Cl)cc2)n[nH]1 3.08%, Cc1ccnc(Nc2nc3ccccc3s2)n1 1.25%, Nc1ccccc1/C=N\N=C/c1ccccc1N 1.95%, COc1ccc(C(=O)Nc2sc(C)c(C)c2CN2CCOCC2)cc1 1.65%, COc1ccc(NC(=O)C(c2ccncc2)n2c(=O)c(-c3cc4ccccc4[nH]3)nc3ccccc32)cc1 (stereo not given) 1.22%, Cc1ccc(S(=O)(=O)Nc2nc3ccccc3nc2N2CCc3ccccc3C2)cc1 1.37%, N/C(=N\OC(=O)Nc1ccccc1)c1ccno1 5.22%, O=C(Nc1ccc2sc3ccccc3c(=O)c2c1)c1ccccc1Cl 1.16%, Cc1csc(NC(=O)Nc2ccccc2[N+](=O)[O-])n1 2.54%, O=C(Nc1ccc2c(c1)CCC2)c1ccc(Br)s1 1.14%, Cc1cc(OCc2cc(C(=O)NCc3cc(C(C)C)no3)no2)cc(C)c1Cl 1.55%, c1ccc(C2=Nc3cccc4cccc(c34)N2)cc1 1.19%, COc1cccc(NC(=O)Nc2ccc(F)cc2)c1 1.74%, CN(Cc1nc2ccccc2s1)C(=O)c1ccc(F)cc1 1.11%

activation, inactive:
COc1ccc(C)cc1S(=O)(=O)NCCc1ccccc1 -0.72%, CC(=O)Nc1ccc(S(=O)(=O)NC(C)C(=O)OCC(=O)NC2CCCC2)cc1 (stereo not given) -0.65%, COc1ccc(CN2C(=O)N3Cc4cc(OC)ccc4C3CS2(=O)=O)cc1 (stereo not given) -1.71%, COc1ccccc1Cc1c(-c2ccc(F)cc2)nc2ccc(C)cn12 0.07%, Cc1cc(=O)[nH]c(SCC(=O)Nc2ccc(F)cc2F)n1 -1.31%, O=C(CSc1nc2ccccc2n1Cc1ccccc1Cl)N/N=C\c1c[nH]c2ccccc12 -0.54%, CCC[C@H]1C(=O)CC[C@@]23CCCN2C(=O)CCC[C@@H]13 -0.75%, CC(C)N1CCCCC(NC(=O)c2ccc3ccccc3c2)C1=O (stereo not given) -0.75%, COc1ccccc1C(=O)N/C(=C/c1ccc2c(c1)OCO2)C(=O)Nc1cccc(C(=O)O)c1 -0.63%, O=C(Nc1ccc(Cl)cc1)Nc1ccc(Oc2cccnc2)nc1 -1.82%, C[C@H](C(=O)N(C)c1ccccc1)[C@@H](O)c1ccc2ccccc2c1 -0.52%, O=C(/C=C/Nc1ccc(S(=O)(=O)Nc2cnc3ccccc3n2)cc1)c1cccnc1 -0.79%, O=C(NC1=NCCS1)c1ccc(Cl)s1 -1.02%, O=C(c1ccccc1)c1ccc(-c2ccccc2C(=O)NC2CCCCN(Cc3ccc(Cl)cc3)C2=O)cc1 (stereo not given) -0.93%, C[C@H](C(=O)N(C)c1ccccc1)[C@@H](O)c1ccc(Cl)cc1 -1.24%, O=C(O)c1ccc([N+](=O)[O-])cc1Sc1ccsc1 -1.44%, CCOC(=O)N1CCN(C(=O)C[C@@H]2C(=O)N(CCc3ccc(Cl)cc3)C3=CCCC[C@]32C(=O)OCC)CC1 -1.59%, COC(=O)C1CN(Cc2cn(Cc3ccc(F)cc3)nn2)CCS(=O)(=O)N1Cc1ccc(Cl)cc1 (stereo not given) -2.03%, O=C(OCC#CCSc1nnc(-c2ccco2)o1)c1ccc(F)cc1 -0.22%, C=CCN1C(=O)[C@H](CC(=O)NCCCN2CCCC2=O)[C@@]2(C(=O)OCC)CCCC=C12 -0.32%, N#Cc1ccccc1OC[C@@H](O)CN1CCC(C(O)(c2ccccc2)c2ccccc2)CC1 -0.74%, Cc1c(C)c(C)c(S(=O)(=O)NCCc2ccccn2)c(C)c1C 0.14%, Cc1ccc(Cn2cc(CN3[C@@H](CC(C)C)COc4ccc(Cl)cc4S3(=O)=O)nn2)cc1 -1.11%, Cc1nc2ccc(C(=O)N3CCN(C(=O)C(C)(C)C)CC3)cc2n1C1CCCC1 -1.22%, CCN(C(=O)[C@@H](C1CC1)[C@@H](O)c1ccc2ccccc2c1)c1ccccc1 -1.3%, COc1ccc(/C=C(/NC(=O)c2ccco2)C(=O)Nc2ccc(C(C)=O)cc2)cc1 -1.1%, C=C1C(C(C)C)N(C)C2=NC(c3ccccc3)CC(=O)N12 (stereo not given) -1.49%, COc1ccc(Cc2nc3ccc(C(=O)NCC4CCOCC4)cc3o2)cc1OC -0.41%, CCCCNC(=O)C[C@H]1C[C@@]2(C(=O)OC)C(=C[C@H](COCc3ccccc3)O[C@@H]2C)N(Cc2ccc(Cl)cc2Cl)C1=O -1.35%, CCC(c1ccc(NC(=O)OC(C)(C)C)cc1)c1cc(OC)cc(OC)c1 (stereo not given) -1.95%, Cc1nc(CNc2ncnc3ccc(-c4ccc5c(c4)OCO5)cc23)cs1 -1.38%, CCc1ccccc1NC(=O)CSc1nnc(-c2cccs2)o1 -1.52%, Cc1ccc(C)c(NC(=O)CCS(=O)(=O)c2ccccc2)c1 -0.72%, CCOc1ccc(N(CC(=O)Nc2c(C)n(C)n(-c3ccccc3)c2=O)S(=O)(=O)c2ccc(Cl)s2)cc1 -0.93%, NCC(=O)c1cccc2ccc[n+]([O-])c12 -0.72%, CCOc1ccc(-n2c(SCC(=O)Nc3cc(C)c(NC(=O)c4ccccc4)cc3OC)nnc2-c2cccs2)cc1 -1.35%, O=C(CSc1nc2ccccc2nc1N1CCCCC1)N1CCN(S(=O)(=O)c2cccc([N+](=O)[O-])c2)CC1 -0.71%, NNc1nc2c(Cl)cccc2s1 -0.81%, CCC(=O)c1c(CC)c2n3c1=CC[C@H]3CC(Br)C=2 (stereo not given in full) -1.9%, Cc1cc(C)nc(NC(=S)N2CCN(c3ccc(C(F)(F)F)cn3)CC2)c1 -1.63%, CCOC(=O)c1c(NC(=O)C2(C)Cc3ccccc3C(=O)O2)sc2c1CCCC2 (stereo not given) -1.31%, O=S1(=O)c2c(cccc2N2CC[C@H](O)C2)O[C@@H]2CCN1C2 -0.61%, C/C(=N\NC(=S)NC1CCCCC1)c1ccc(C)o1 -2.41%, O=S1(=O)c2ccc(Br)cc2OC[C@H](Cc2ccccc2)N1Cc1cn(Cc2ccccc2)nn1 -1%, COc1ccc(N2CCN(CCNS(=O)(=O)c3ccc([N+](=O)[O-])cc3)CC2)cc1 -1.33%, O=C1CCC2(CCC(c3ccc(Cl)cc3)CC2)N1CCO (stereo not given) -1.42%, CCCCNc1cccc2c1S(=O)(=O)N[C@@H](C)CO2 -0.23%, O=S(=O)(Nc1ccc2nc(-c3ccco3)[nH]c2c1)c1ccccc1 -0.88%, O=C(CSc1nc2ccccc2n1Cc1ccccc1)NNC(=S)Nc1ccccc1 -1.45%, Cn1ncc2c(NNC(=O)Cc3cccc4ccccc34)ncnc21 -1.61%, O=C(NCc1ccc(Cl)cc1)C1CCCN(c2nc3ccccc3o2)C1 (stereo not given) -1.04%, COc1ccccc1NC(=O)c1c(Br)cnn1C -1.57%, Cc1ccccc1CS(=O)(=O)Cc1ccc(C(=O)Nc2ccc(Cl)cc2)o1 -2.4%, O=C(OCc1cn(-c2ccc(Cl)c(Cl)c2)nn1)c1ccccc1Cl -1.04%, N#C/C(=C/c1ccc(Cl)cc1)NC(=O)c1ccccc1 -1.06%, C=CS(=O)(=O)N(Cc1nnn(Cc2ccccc2)c1Br)[C@H](C(=O)OC)C(C)C -1.75%, COc1ccc(C#CCNCc2ccc(OC)cc2OC)cc1 -1.38%, O=C(NCCc1c[nH]c2ccccc12)OCc1cn(-c2c(F)cccc2F)nn1 -1.14%, CCOC(=O)c1c(CC(C)C)csc1/N=C/C1=C(O)CCCC1=O -1.42%, COP(=O)(O)CNC(=O)OCc1ccccc1 -0.73%, O=C(CSc1nc2ccccc2s1)N=Nc1c(O)[nH]c2ccccc12 -1.23%, Cc1nnsc1C(=O)NCc1c(F)cccc1Cl -0.35%, COc1cccc(NS(=O)(=O)c2ccc(-c3coc(C)n3)cc2)c1 -0.73%, CCOC(=O)[C@@]12CCC3=C1N(CCC3)C(=O)[C@H](CC(=O)N1CCN(C(=O)c3ccco3)CC1)C2 -0.8%, Cc1ccc(SCCC(=O)NCc2ccccn2)cc1 -1.21%, Cc1ccc(-n2c(SCC(=O)Nc3ccc(S(=O)(=O)Nc4nccs4)cc3)nnc2-c2cccnc2)cc1 -1.03%, COc1ccnc(NC(=S)N2CCN(c3ncc(C(F)(F)F)cc3Cl)CC2)c1 -1.56%, CN(C)/C=C1\C=C(c2ccccc2)OC1=O -0.4%, COc1ccc(/C=N/Nc2ncnc3sc4c(c23)CCCC4)cc1O -0.66%, Cc1ccc(NC(=O)c2cc(C)nn2-c2ccccc2)c(C)c1 -1.78%, Cc1ccccc1NC(=O)C1CCN(c2ncccn2)CC1 0.24%, CCOc1ccc(NC(=O)c2ccc(NC(=O)CN3C(=O)C(=O)N(CC(C)C)C3=O)cc2)cc1 -0.14%, CC(C)CSc1nnc(-c2cccnc2)n1Cc1ccccc1 -1.35%
